Drawing on the OligoGym collection, this text covers sensor-assay potency score (higher = more potent) for 21 sequences.
Note: reference of the scale not given here.

The target in the test is EFNB2. Kind of test: pooled miR-30 sensor sort-seq; sequence = guide strand. As to conditions: shRNA.
The sequence AATTCTTGAAACTTGATGGTGA came in with a sensor-assay potency score (higher = more potent) of 0.644.

The sequence TTGTCGAACTTCTTCCATTTGT had a sensor-assay potency score (higher = more potent) of -0.423.

On to TTGGAAATCGCAGTTCTGCATA, for which the sensor-assay potency score (higher = more potent) is -1.17.

TAAAAAACCAACATTGCTCTAT came in with a sensor-assay potency score (higher = more potent) of 0.0453.

On to TATAGTACCAGTCCTTGTCCAG, for which the sensor-assay potency score (higher = more potent) is -0.415.

As for TATCTGTGGGTATAGTACCAGT, the sensor-assay potency score (higher = more potent) was -1.11.

As to TTTATACAAAACATCTTGCTTA, the sensor-assay potency score (higher = more potent) turned out to be 0.624.

TTAGACTTTATAAAAAACCAAC came in with a sensor-assay potency score (higher = more potent) of -1.36.

As to TTTTCTTCCTGCACATCGCTAT, the sensor-assay potency score (higher = more potent) came to 0.000564.

As for TTGTTGTCGAACTTCTTCCATT, the sensor-assay potency score (higher = more potent) was -1.15.

TTTATCAACCATATAAACTTTA came in with a sensor-assay potency score (higher = more potent) of -0.264.

TTGCTCTATGTACACAATCTGG: the sensor-assay potency score (higher = more potent) was -1.18.

TAGTGCATCTGTCTGCTTGGTC: the sensor-assay potency score (higher = more potent) was 0.00867.

TTCTGCACAGTCTTCCAGCTTC displayed a sensor-assay potency score (higher = more potent) of -0.41.

TTGCACACCTTAACTAGCCCGA came in with a sensor-assay potency score (higher = more potent) of -0.379.

For TTGATCCAGCAGAACTTGCATC, the sensor-assay potency score (higher = more potent) was -0.768.

The sequence TTAGCATAGAACCAAAACGTAG yielded a sensor-assay potency score (higher = more potent) of -1.59.

Consider TTTTCCTTCTTAATAGTGCATC, for which the sensor-assay potency score (higher = more potent) is -0.818.

As for TATAATATTCATACTGGCCAAC, the sensor-assay potency score (higher = more potent) is -1.28.

TATAATGTAATAATCTTTGTTC registered a sensor-assay potency score (higher = more potent) of 0.426.

As to TTAATAGTGCATCTGTCTGCTT, the sensor-assay potency score (higher = more potent) is -0.0531.
